CF NFkB inh: inhibitors of cystic fibrosis induced NF-kB; KKLEB NF-kB-GFP reporter, PAF-induced, GFP fluorescence overnight; inhibition, % at 5 µM; 360,000 tested, 0.86% active; AID 588850;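 active means at least 50% inhibition at 5 µM, scaled per plate between neutral and stimulator controls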;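 further: PAF is a Pseudomonas aeruginosa culture filtrate used as stimulus; plate controls were PAF-stimulated DMSO wells for no effect and unstimulated DMSO wells for full effect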
ABHD5 PLIN5 PPI: inhibitors of human ABHD5-perilipin-5 interaction; Split G. princeps luciferase complementation, luminescence, 4 h; inhibition, % at 4 µM; 360,000 tested, 0.78% active; AID 602281;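 active means inhibition above the mean inhibition across every tested compound plus 3 SD, cut at about 22% in these data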;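 further: 0% = DMSO only wells and the 100% control is not disclosed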
HIF-2a block: blocks HIF-2a reporter activity | 786-0 RCC cells HIF-2a reporter, luciferase luminescence, overnight | inhibition, % at 18.8 µM | AID 624352 | 360,000 tested, 0.72% active;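 active means inhibition of the luminescence signal of 40% or more relative to plate controls, in a single-dose primary screen at 18.75 µM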
TRPM1 prom inh: MITF TRPM1 promoter inhibition in SK-MEL-5 cells. inhibition, % at 12.5 µM. SK-MEL-5 TRPM1 promoter luciferase, 24 h. AID 488899. 330,000 tested, 0.83% active;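 active means mean inhibition across replicates of 60% or more, whatever share of single replicates reaches that level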
Peg3 promoter: Peg3 promoter activity inhibition | HeLa PEG-Prom luciferase reporter, luminescence, overnight | inhibition, % at 20 µM | 360,000 tested, 1.7% active | AID 588405;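 active means inhibition of at least 50% at 20 µM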
KKLEB cytotox: counter-screen for CF NF-kB inhibitors: cytotoxicity | KKLEB CF airway cells viability, ATPlite luminescence, overnight; hits give low values; cells stimulated with P. aeruginosa culture filtrate | activity change (cytotoxicity), % at 5 µM | AID 602141 | 360,000 tested, 0.36% active;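 active means corrected activity change at or below -50% at 5 µM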
ABHD5-PLIN5 conf: confirmation of human ABHD5-PLIN5 interaction inhibitors; biochemical ABHD5-PLIN5 interaction, luminescence; shares compounds with ABHD5 PLIN5 PPI; AID 651612; 2,200 tested, 67% active; inhibition, % at 4 µM; in the data active means inhibition above about 23%;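 further: 0% = DMSO vehicle wells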
HNF4 split-luc: active in HNF4 split-luciferase counter-screen for ABHD5-PLIN5 inhibitors. shares compounds with ABHD5 PLIN5 PPI. AID 651674. inhibition, % at 4 µM. HNF4 dimerization, luminescence, biochemical. 2,200 tested, 77% active;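 active means mean inhibition across replicate wells exceeding the computed hit threshold, cut at about 13% in these data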;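 further: light from luciferase halves that rejoin when HNF4 fusion proteins dimerize; 0% = DMSO only wells and the 100% control is not given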
Mdm2-MdmX confirm: confirmation of inhibitors of human Mdm2/MdmX interaction, set 2; shares compounds with HIF-2a block; inhibition, % at 8 µM; AID 504601; 740 tested, 99% active; SaOS-2 split-luciferase Mdm2/MdmX complementation, luminescence;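 active means mean inhibition of the luminescence signal across two replicates at or above 26 percent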
HIF-2a conf: confirmation of HIF-2a inhibitors. 786-0 RCC cells, HIF-2a luciferase reporter luminescence, overnight. shares compounds with HIF-2a block. inhibition, % at 18.8 µM. AID 651580. 1,800 tested, 56% active;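 active means mean inhibition across four replicates of at least 40 percent at the single tested concentration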
HIF-1a counter: inhibits HIF-1a reporter, a counter-screen for HIF-2a inhibitors. shares compounds with HIF-2a block. MiaPaCa-2 HIF-1a luciferase reporter, desferoxamine, overnight. inhibition, % at 18.8 µM. 1,800 tested, 72% active;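 active means mean inhibition of the reporter signal across four replicates at the single tested dose of 50% or more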
An asterisk follows results filed as active; · = not tested or not shown. Rows were chosen to be rich in hits. Some 3% of all compounds tested hit in one or more screens of this group.

SMILES	CF NFkB inh	ABHD5 PLIN5 PPI	HIF-2a block	TRPM1 prom inh	Peg3 promoter	KKLEB cytotox	ABHD5-PLIN5 conf	HNF4 split-luc	HIF-2a conf	HIF-1a counter	others
CC(C)(C)c1ccc(OCC(=O)NCC(c2cccs2)N2CCOCC2)cc1 (stereo not given)	3	-2	12	3	32	-11	·	·	·	·
Cc1ccc(-c2csc3ncn(CC(=O)NCC(c4ccco4)N4CCCC4)c(=O)c23)cc1 (stereo not given)	-1	-2	-1	3	0	10	·	·	·	·
CC1=CC(C)(C)Nc2ccc(OC(=O)CN3C(=O)CCC3=O)cc21	11	80*	74*	-1	44	-10	96*	33*	88*	90*
ON=C1c2ccccc2-c2ccc(O)cc21	-3	2	-201	-6	-256	8	·	·	·	·
CCOc1cc(/C=C\[N+](=O)[O-])ccc1OCC(=O)N1CCOCC1	-24	29*	83*	94*	78*	10	70*	70*	88*	85*
CCc1ccc2c(c1)/C(=C/C(=O)c1cccs1)C(=O)N2	24	83*	75*	70*	-24	-24	90*	96*	61*	103*
O=C1NC(=O)C2(CCCc3ccccc32)N1 (stereo not given)	-12	-6	3	-3	0	-5	·	·	·	·
O=C1Nc2ccc(Br)cc2/C1=C/C(=O)c1ccc2c(c1)OCO2	37	72*	45*	66*	53*	-10	93*	90*	-33	95*
CCn1c(Cl)c(C=O)s/c1=N\S(=O)(=O)c1ccccc1	88*	48*	95*	98*	105*	-85*	71*	105*	99*	105*	Mdm2-MdmX confirm=103*
CCCCN(C=O)c1c(CC)nc2c(OCC(=O)N3CCOCC3)cccn12	-5	6	8	·	-1	-10	·	·	·	·
O=C(NCCCO)/C(=C/c1ccc(-c2cccc([N+](=O)[O-])c2)o1)NC(=O)c1ccccc1	-6	8	5	3	11	-2	·	·	·	·
CCc1ccc2nc(NC(=O)C3CSC4(C)CCC(=O)N34)sc2c1 (stereo not given)	16	1	-204	-43	-197	-10	·	·	·	·
C#CCN(C[C@@H]1[C@@H](OC(=O)NCc2ccccc2F)[C@@H](OC(=O)NCc2ccccc2F)Cn2c(=O)ccc(=O)n21)S(=O)(=O)c1ccc(C)cc1	77*	40*	95*	·	97*	-85*	58*	27*	97*	106*
CC(=O)OCCNc1cc(Sc2nc3ccccc3[nH]2)c2nonc2c1[N+](=O)[O-]	63*	60*	95*	80*	113*	-16	71*	112*	78*	71*
NC(=O)CC(NC(=O)Cc1ccc(Br)cc1)c1ccc(NC2CCCCCCC2)c([N+](=O)[O-])c1 (stereo not given)	-22	1	3	-6	23	-16	·	·	·	·
Nc1ncnc2c1ncn2[C@@H]1O[C@H](CNCc2ccccc2OC2OC(CO)C(O)C(O)C2O)[C@@H](O)[C@H]1O (stereo not given in full)	-17	-1	11	-6	4	16	·	·	·	·
Cn1cc(CN2CCC(C(=O)NC(c3ccc(F)cc3)c3ccc4ccccc4n3)CC2)c2ccccc21 (stereo not given)	7	24*	92*	·	101*	0	12	11	-3	106*
CC(C)(C(=O)N1CCC1(C)C(=O)NC1Cc2ccccc2C1)c1ccccc1 (stereo not given)	-30	-8	21	·	7	7	·	·	·	·
COc1cc(O)c(C(C)=O)c(OC)c1	-8	-7	-2	-11	-1	-10	·	·	·	·

Source: PubChem (several laboratories)
